aSyn 5UTR act = Activators working through SNCA 5'UTR binding (MLPCN); alpha-synuclein 5'UTR reporter, activators screen; activity score, % (tested at 7.5 µM), hits read low; hit rate 7.1% among 300,000; in the data active means activity score below about -60%
Starred values were filed as active, the others as inactive. A selection follows.

SMILES	aSyn 5UTR act
COc1ccc(-c2csc(N3CCOCC3)n2)cc1OC	-79.7*
c1csc(-c2csc(-c3cccs3)n2)c1	-103.6*
C(=N\N=C\c1cccs1)/c1cccs1	-177.9*
COc1cccc2cc(-c3nc(-c4cccs4)cs3)c(=O)oc12	-174.1*
COc1ccc(NC(=O)Nc2ccc3[nH]ccc3c2)cc1	-112.4*
CSc1nncc(/C(C)=N\Nc2ccccc2C)n1	-81.3*
O=S(=O)(c1ccc(OCc2nc3ccccc3s2)c(Cl)c1)N1CCOCC1	-140.7*
COc1ccc(-c2cn3cc(C(=O)NN)ccc3n2)cc1	-91.5*
O=C(Cc1ccccc1)NNC(=S)NC(=O)c1cccs1	75.4
CCOc1ccccc1OCC(=O)N/N=C(\C)Cc1ccc(OC)cc1	86.5
N/C(=N\OC(=O)c1ccc(Br)cc1)c1ccccc1	-189.9*
Cc1[nH]n(C(N)=S)c(=O)c1N=Nc1cccc([N+](=O)[O-])c1C	-163.8*
COC(=O)c1c(C)[nH]c(C(=O)CSc2ccc(Cl)cc2)c1C	-133.5*
O=C(O)c1ccc(-c2nc(-c3ccc(Cl)cc3Cl)cs2)cc1	-179.4*
FC(F)(F)c1ccc(NC(=S)NC2CCCCC2)cc1	-78.2*
CCOc1cc(/C=N/Nc2ncnc(Cl)c2N)ccc1O	-88.9*
CCCc1ccc(C(=O)O/N=C(\N)c2ccccn2)cc1	71.7
Cc1c2ccccc2nc2c(F)c(NC(C)C)c(F)c(F)c12	-106.1*
Cn1c(SCC(=O)c2ccccc2)nnc1-c1ccccn1	-128.1*
CCOC(=O)CCS(=O)(=O)c1nc(-c2ccccc2)cc(C(F)(F)F)n1	-129.3*
CC1=Nn2c(nc3sc4c(c3c2=O)CCCC4)SC1	-141.9*
Cc1ccc2nc3c(cc(C(N)=S)c(=N)n3CCCOC(C)C)c(=O)n2c1	-64.2*
CCc1nc(SCC#N)c(C#N)cc1C	68.5
O=C1CSC2=NCN(c3ccc4c(c3)OCO4)CN12	-146.8*
Cc1nc(-c2ccc(S(=O)(=O)Oc3ccccc3Cl)s2)cs1	-68.1*
SMILES	aSyn 5UTR act
NC(=O)C1CCN(C(=O)CCSc2ccccc2)CC1	-102.8*
CCN1CCN(c2cc(C)c3cc(NC(=O)c4cccc(OC)c4)ccc3n2)CC1	-124.4*
Cc1nc(/N=C\N(C)C)sc1C(=O)Nc1ccccc1	-78.9*
COc1ccccc1OCCNC(=O)c1ccc2c(c1)CCC2	-138.0*
COc1ccc(/C=N/NC(=O)Cc2cccs2)cc1	-69.7*
COc1cccc(-c2cc3nc(-c4ccccc4)cc(=O)n3[nH]2)c1	-167.0*
CCN1CCN(Cc2ccc(NC(=O)c3ccc(C)c(/C=C/c4cnc(Nc5cc(N6CCNCC6)nc(C)n5)cn4)c3)cc2C(F)(F)F)CC1	110.2
C=CCSc1nnc(-c2cc3c(s2)-c2ccccc2CC3)o1	-104.2*
COc1ccc(NC(=O)c2cccs2)cc1	-148.7*
O=C(Nc1nccs1)c1sc2ccccc2c1Cl	52.5
CCc1ccc(NC(=O)c2cnccn2)cc1	-137.7*
CN(C)c1ccc(-c2nc3ccccc3n2C)cc1	60.8
O=C(Nc1cccc(F)c1)NC1CCCCC1	-156.3*
CCOC(=O)Cc1csc(NC(=O)/C=C\c2ccccc2)n1	-73.8*
CCc1c(C)nc2cc(-c3ccccc3)[nH]n2c1=O	-110.0*
CCOC(=O)c1sc(NNC(=O)c2ccc(F)cc2)nc1C	-76.1*
COc1cccc(CN(C)C(=O)c2ccc(COc3ccc(Cl)cc3)cc2)c1OC	-101.2*
O=C(CSCc1ccc(F)cc1)Nc1ccc(F)cc1	-76.3*
CC(=O)c1cccc(NS(=O)(=O)c2ccc3c(c2)N(C(C)=O)CCO3)c1	-69.7*
COc1ccc(C(=O)Cn2cnc3ccccc3c2=O)c(OC)c1	-96.3*
CCCC(=O)Nc1ccc(-c2nc3ncccc3o2)cc1	-181.2*
CCC1(C)Cc2ccccc2-c2nc(NCCO)n(-c3ccc(C)cc3)c(=O)c21 (centres undefined)	-63.2*
Cc1ccc(NC2CC(=O)N(Cc3ccccc3)C2=O)cc1 (centres undefined)	-65.7*
O=C(NCC1CC1)Nc1ccc(Cl)cc1	-79.4*
CCOc1ccccc1N/C=C(\C#N)c1nc2ccccc2n1C	-75.8*
SMILES	aSyn 5UTR act
O=[N+]([O-])c1cc(Cl)cc(/C=N\Nc2ccccn2)c1O	89.9
O=C(Nc1nc(-c2cccs2)cs1)c1ccco1	-85.1*
Cc1noc(C(=O)Nc2cccc(Cl)c2)c1Cl	-78.6*
COC(=O)c1cn(CCOc2ccccc2)c2ccccc12	-152.6*
O=C1Nc2ccccc2S/C1=C\C(=O)N1CCCC1	-139.9*
CCCCN=C1NN=C(c2ccc(C)c(C)c2)CS1	-162.1*
CCOC(=O)c1ccc(N2Cc3ccccc3C2=N)cc1	-77.8*
COc1ccccc1N=Cc1c(C)c(C#N)c2[nH]c3ccccc3n2c1=O	-89.8*
CCOc1ccc2nc(SCC(=O)N(C)C)[nH]c2c1	-92.1*
N/C(=N\OC(=O)c1cccs1)c1ccccc1	-250.1*
C(/CCc1ccccc1)=N\Nc1nc2ccccc2[nH]1	-67.2*
COc1ccc2c(c1OC)C(=O)N1c3ccccc3SC21 (centres undefined)	-142.3*
O=C(c1ccco1)N1CCN(c2ccc(Cl)cc2)CC1	-130.4*
c1cc2cc(-c3c(-c4ccc5c(c4)OCO5)noc3-c3ccsc3)ccc2[nH]1	-80.6*
CN(c1ccc(C(=O)NCCSCc2ccco2)cc1)S(C)(=O)=O	-75.9*
O=C(NCc1cccs1)Nc1ccc2c(c1)OCO2	-145.0*
CN(C)c1ccc(NC(=O)c2ccc([N+](=O)[O-])cc2Cl)cc1	-76.1*
COc1ccc(NC(=O)n2ncc3c(C)cccc32)cc1OC	-164.7*
O=C(/C=C/c1ccc(Cl)c(Cl)c1)NC1=NCCS1	-103.6*
COc1ccccc1C(=O)Nc1ccc(Br)cc1C	-96.2*
COc1ccc2cc(C(N)=O)c(=Nc3ccccc3)oc2c1	-89.7*
CCN(CC)S(=O)(=O)c1ccc2c(c1)nc(-c1ccccn1)n2C	-73.2*
O=C(CSc1ccc(Cl)cc1)Nc1cccc(-c2nc3ccccc3[nH]2)c1	-89.3*
Cc1[nH]n(-c2ccc([N+](=O)[O-])cc2)c(=O)c1C=NCC1CCCO1 (centres undefined)	-88.0*
O=C(CSc1ncnc2c(-c3ccc(Cl)cc3)nsc12)c1ccccc1	-97.8*
SMILES	aSyn 5UTR act
COc1ccc(C2(C)NC(=O)N(CC(=O)Nc3ccc(-c4nc5ccc(C)cc5s4)cc3)C2=O)cc1 (centres undefined)	-191.4*
C=CCOc1ccc(/C=C2\SC(N3CCCCC3)=NC2=O)cc1	-66.3*
C/C(=N\Nc1ncnc2sc(C)c(C)c12)c1ccccn1	104.9
O=C(NN=C1CCCCCC1)c1cccs1	-75.0*
COc1ccc(CN2CCN(c3nc4ccccc4s3)CC2)cc1	-69.4*
CC(C)(C)c1ccc(-c2noc(CCC(=O)NCc3ccco3)n2)cc1	77.3
C=CCn1c(=NC(=O)c2ccco2)sc2cc(C(=O)OC)ccc21	-76.6*
O=C(Nc1ccc2c(c1)CCC2)c1cccc(F)c1	-143.2*
COc1ccc(/C=C(/C(=O)c2cccs2)N2C=CC=CC2=C(C#N)C#N)cc1	-102.0*
COc1ccc(-c2nc3ccccc3s2)cc1O	85.4
COc1ccc(-c2csc(NCc3ccco3)n2)cc1	-160.1*
Cc1cc(C(=O)N/N=C2\CCCc3ccccc32)c(C)o1	-126.1*
CCN(C(=O)COC(=O)c1cc(-c2ccc3cc(OC)ccc3c2)nc2ccccc12)C1CCS(=O)(=O)C1 (centres undefined)	67.5
Cc1sc(N/N=C/c2cccs2)nc1-c1ccccc1	-211.3*
COc1ccc(-c2oc3ccc(N4CCOCC4)cc3c2C#CCO)cc1	-91.9*
CN=C1S/C(=C\c2ccc(N3CCOCC3)c(F)c2)C(=O)N1C	-75.7*
O=C(C(Cl)c1ccccc1)N1CCOCC1 (centres undefined)	-64.8*
O=C(Nc1ccc(C(=O)c2ccccc2)cc1)c1ccccc1	-188.7*
Cc1ccccc1NC(=O)c1cccc2nccnc12	-74.4*
